Source: article PMC5540273 (PLoS ONE, 2017)

System: CAMK1G
Settings: concentration: 1 μM, replicates: in singlicate; n = 1
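Also: KINOMEscan kinase panel screen.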

Row | Structure (SMILES) | %Inh
1 | Fc1ccc(Nc2nccc(-c3c(-c4ccc(Cl)cc4)nn4ncccc34)n2)cc1F [GW829058] | 0%
2 | CS(=O)(=O)CCNCc1ccc(-c2ccc3ncnc(Nc4ccc(OCc5ccccc5)c(Cl)c4)c3c2)o1.Cl [GW574783] | 27%
3 | Cn1ccc2ncnc(Oc3ccc(NC(=O)Nc4cccnc4)c(Cl)c3)c21 | 27%
4 | COc1ccc(NC(=O)c2ccc(-c3cc(-c4nnc(C)o4)ccc3C)cc2)cc1 [GW595885] | 0%
5 | NC(=O)c1sc(-n2cnc3ccccc32)cc1OCc1ccccc1F [GSK1024306] | 0%
6 | Fc1ccc(-c2ncn(CCCNCc3ccccc3)c2-c2ccncc2)cc1 | 0%
7 | CCC(CC)(CC)n1cnc2c(N)ncnc21 [SKF-97620] | 6%
8 | N#Cc1ccc(Oc2ccc(Nc3ncnc4cc[nH]c34)cc2Cl)cc1 | 17%
9 | O=C(Nc1n[nH]c2nc(-c3ccco3)c(Br)cc12)c1ccc(CN2CCCC2)cc1.O=C(O)[C@H](O)[C@@H](O)C(=O)O [SB-742352] | 0%
10 | COc1ccc(-c2nc3n(c2-c2ccncc2)CCC3)cc1 [SKF-104493] | 0%
11 | O=C(NCCCN1CCCC1=O)c1cnc(NCc2cc(Cl)ccc2Cl)nc1NC1CCNCC1 | 0%
12 | O=C(Nc1ccccc1)Nc1ccc(Oc2ccc3nccn3n2)cc1 | 0%
13 | CCCc1ccc(S(=O)(=O)NC2CCN(c3ccnc(Nc4ccc(OC)cc4)n3)C2)cc1 (stereo not shown) [GSK1379737] | 0%
